In the OligoGym collection:

Molecular target: MPHOSPH9
Experiment: pooled miR-30 sensor sort-seq; sequence = guide strand
Details: shRNA
Also: reference of the scale not given here.

Sequence	sensor-assay potency score (higher = more potent)
TTCATCTACAGTGTTGACCGAG	0.377
TTGAGCTTCTTTATCATCTGAG	0.656
TAGATCTTGAACCTCCATCTTC	-0.263
TATTTGTTTAGAAACAAGCTGC	0.128
TTGTTGATGAACTTCCAGGTGA	-0.421
TTACAATGTAGAACAAGTCTAT	0.128
TTAAAGACACATGACACTCTTC	0.499
TAACGTAGGATCTAGAGTCAGG	-0.553
TTTGGTGACACATCTGTGGAAG	-0.32
TTGCTTGTGAAAATGAGTCTAT	-0.111
TTTATCAACAAGCTTGTTGATG	-0.498
TTGTTTAGAAACAAGCTGCTTC	0.601

Molecular target: MPST
Experiment: as above
Details: shRNA

Sequence	sensor-assay potency score (higher = more potent)
TCGTAGGTCTTGATGAAGGCGG	-0.615
TTGATGTCCTCGTAGGTCTTGA	-0.443
TAGGTCTTGATGAAGGCGGGGT	0.122
TTGAGTGAAGAAACACTCTCTT	0.653
TTCTCCTGGAACAGATGGCGGA	-0.871
TACCACTCCACCCAGGAGCCAT	-1.23
TCGTAGATCACGACGTGGGTGG	-0.279
TGAGTGAAGAAACACTCTCTTG	-1.53
TCGATGTCGAAGAAAGCGGCGC	-0.934
TTCTCCTTGATGTCCTCGTAGG	-1.08
TTAGACAGGTCCACTTTCTTCT	0.441
TGAAGAAACACTCTCTTGGTGA	-0.0211

Molecular target: MPZL1
Experiment: as above
Details: shRNA

Sequence	sensor-assay potency score (higher = more potent)
TTTGACATCACAGATATAGGTG	0.376
TTTTCTATGTTGATTGATGCAT	-0.358
TAACTGTGCATATATGACTGGG	-0.763
TATTTATACATATCCTTTGTAC	-0.807
TACACCACAGACTCTGACTTGT	0.413
TTGACATCACAGATATAGGTGC	0.0652
TTGTGTACCATTTGCCACGAAG	-1.44
TTTTCTACGACATAGAGCCTAA	-0.79
TTTCTATGTTGATTGATGCATC	-0.949
ATATTTTCTATGTTGATTGATG	-0.933
TATTCTCTTAATTCTTTCGGAT	-0.74
TTTTTCTACGACATAGAGCCTA	-0.173
